HBB splice mod: qHTS Assay for Modulators of Hemoglobin Beta Chain Splicing. HBB splicing reporter cell assay, activation; EGFP reporter with mutant IVS2-654 intron; response scale: normalised to 500 nM splice-correcting PNA. Potency, µM (highest dose often 46.1 µM), usual class: activators. 0.06% of 65,000 active. AID 925, 2007
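Compounds were applied for 2 days to HeLa EGFP-654 cells, 500/well in Optimem with 2% FCS. The reporter's EGFP is disrupted by mis-splicing of beta-globin intron IVS2-654. Readout: summed well GFP fluorescence from 488 nm laser scanning; reference was 500 nM antisense […] 654 PNA.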
GFP derepression: qHTS Assay for Epigenetic Modulators; mouse C127i GFP locus derepression, cytometry, 30 h; Potency, µM (doses to about 46.1 µM); 0.09% of 68,000 active; AID 597, 2007
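Murine C127i mammary cells carrying a silenced, stably integrated CMV-driven GFP reporter were treated with compound for 30 hours at 37 C. After PBS washes, GFP-positive cells were counted by laser-scanning microplate cytometry.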
p53ts 32C kill: qHTS Screen for Compounds that Selectively Target Cancer Cells with p53 Mutations: Cytotoxicity of p53ts Cells at the Permissive Temperature. H1299-p53A138V at 32C, ATP luminescence viability, 24 h. Potency, µM (top dose mostly 46.1 µM), usual class: cytotoxic. 0.93% of 130,000 active; note: nearly all actives have a fitted effect of over 55% in size
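ATP-content luminescence (ATPlite) read-out after 24 h compound exposure at 32C in H1299-p53A138V cells (600/well). Tested up to 46 uM. Normalized to DMSO (0%) and 100 uM tamoxifen (100% killing); Hill-fit AC50.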
p53ts 39C kill: qHTS Screen for Compounds that Selectively Target Cancer Cells with p53 Mutations: Cytotoxicity of p53ts Cells at the Nonpermissive Temperature; H1299-p53A138V viability at 39C, ATP luminescence, 24 h; Potency, µM (highest dose often 46.1 µM), actives largely listed as cytotoxic; 1.5% of 130,000 active; note: nearly all actives have a fitted effect of over 55% in size
Ub-GFP proteasome: Ubiquitin-GFP Assay; Ubiquitin-GFP reporter cells, proteasome inhibition, GFP fluorescence; response scale: untreated = 0%, 10 µM MG-132 = 100%; Potency, µM (doses to about 45.9 µM), most hits filed as activators; 67,000 tested, under 10 active; AID 526, 2006; active = well fitted activation curve with a large enough effect, not every such curve was filed as active; inconclusive = small, poorly fitted or top-dose-only effect, or another doubt; inactive = no such curve, though single readings can be large or run the other way
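Proteasome blockade was scored as a rise in GFP-expressing U2OS cells carrying a ubiquitin(G76V)-GFP construct, imaged after 4 hr compound treatment at 37 °C across a 46 uM–2.9 nM series.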
Imprint erasure: qHTS Assay for Compounds that Induce Erasure of Genomic Imprints. mouse ES Peg3-LacZ reporter, beta-gal luminescence, 40 h. Potency, µM (highest dose often 60.7 µM), hits mostly activators. 0.02% of 110,000 active. AID 1948, 2009
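Imprint erasure is scored as LacZ activity from the silenced maternal Peg3 allele in feeder-free female ES cells cultured 40 h with LIF. Luminescence is normalized to in-plate negative controls and fitted to the Hill equation.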
Large screens that a line does not name were inactive; ! = repeats disagree. An excerpt weighted towards active compounds, which were near 1.6% of everything screened. Unless noted, calls come from the whole dose curve; as a rule, active = well fitted curve in the direction sought with a large enough effect; inconclusive = small, poorly fitted or top-dose-only effect, or another doubt; inactive = no such curve, though single readings can be large; an effect the other way counts as inactive or inconclusive.

Cc1cccn2c(=O)cc(COc3cccc(NC(=O)c4ccccc4F)c3)nc12	p53ts 39C kill 7.94µM (no result: HBB splice mod, GFP derepression, Ub-GFP proteasome)
CCCOc1ccc(CN2C(=O)C(=O)c3cccc(C)c32)cc1	p53ts 39C kill 15.8µM (no result: HBB splice mod, GFP derepression, Ub-GFP proteasome)
CCS(=O)(=O)N1CCCc2cc(C(=O)Nc3cccc(C(C)=O)c3)ccc21	none (no result: HBB splice mod, GFP derepression, Ub-GFP proteasome)
CSc1cccc(NC(=O)c2ccc3c(c2)CCCN3S(C)(=O)=O)c1	p53ts 32C kill 12.6µM, p53ts 39C kill inconclusive (no result: HBB splice mod, GFP derepression, Ub-GFP proteasome)
COC(=O)/C(=C1/Oc2cc(C)oc(=O)c2S1)C(F)(F)F	GFP derepression 10µM (no result: HBB splice mod, Ub-GFP proteasome, Imprint erasure)
CCOC(=O)c1ccc(NC(=O)CSc2cn(CC(=O)N3CCCC3)c3ccccc23)cc1	none (no result: HBB splice mod, GFP derepression, Ub-GFP proteasome)
COc1ccccc1NC(=O)CSc1oc(-c2ccc(F)cc2)nc1S(=O)(=O)c1ccc(Br)cc1	none (no result: HBB splice mod, GFP derepression, Ub-GFP proteasome)
Cc1cc(C)c2c(NC(=O)c3ccccc3Cl)c(C(=O)NCc3ccc(Cl)cc3)sc2n1	p53ts 32C kill inconclusive, p53ts 39C kill 2.51µM (no result: HBB splice mod, GFP derepression, Ub-GFP proteasome)
Cc1cccc(Cn2c(SCc3ccc(C(=O)NCc4ccccc4F)cc3)nc3ccncc32)c1	none (no result: HBB splice mod, GFP derepression, Ub-GFP proteasome)
CCCCCCC1C(C#N)=C(N)OC2=C1C(=O)CC(C)(C)C2 (stereo unspecified)	none (no result: GFP derepression)
Cc1ccc(CN2C(=O)C(=O)c3cc(Br)cc(C)c32)cc1	p53ts 32C kill inconclusive, p53ts 39C kill 10µM (no result: HBB splice mod, GFP derepression, Ub-GFP proteasome)
COc1ccc(Cl)cc1NC(=O)Cn1c(=O)n(Cc2ccco2)c(=O)c2cccnc21	none (no result: HBB splice mod, GFP derepression, Ub-GFP proteasome)
CC(C)(CO)Cc1cc(C(C)(C)C)c(O)c(C(C)(C)C)c1	p53ts 32C kill 20µM, p53ts 39C kill 31.6µM
CC1=C(c2ccc(C(C)C)cc2)S(=O)(=O)N=C1N1CCC(C(=O)NCCc2ccco2)CC1	p53ts 39C kill inconclusive (no result: HBB splice mod, GFP derepression, Ub-GFP proteasome)
Cc1ccc(NC(=O)c2ccc(NC(=O)CCS(=O)(=O)c3cccs3)cc2)cc1F	none (no result: HBB splice mod, GFP derepression, Ub-GFP proteasome)
CC(C)c1ccc(NC(=O)CN2C(=O)C3(SCC(=O)N3c3ccc(F)cc3)c3ccccc32)cc1 (stereo unspecified)	none (no result: HBB splice mod, GFP derepression, Ub-GFP proteasome)
COc1ccc(-c2nn3c(-c4ccccc4C)nnc3c3ccccc23)cc1	p53ts 39C kill 10µM (no result: HBB splice mod, GFP derepression, Ub-GFP proteasome)
O=C(Nc1ccc(F)cc1)c1csc2c1CCCCC2	p53ts 32C kill 15.8µM, p53ts 39C kill inconclusive (no result: HBB splice mod, GFP derepression, Ub-GFP proteasome)
Cc1c(C(=O)O)nnn1-c1ccccc1	none
Cc1cccc2c1N(CCOc1ccc(C(C)(C)C)cc1)C(=O)C2=O	none (no result: HBB splice mod, GFP derepression, p53ts 32C kill, Ub-GFP proteasome, Imprint erasure)
CC1CC(C)CN(S(=O)(=O)c2ccc(C(=O)Nc3nnc(-c4cccs4)o3)cc2)C1 (stereo unspecified)	p53ts 39C kill 16µM
CCn1cc(C(=O)NCCCOC)c(=O)c2cc(S(=O)(=O)N3CCc4ccccc4C3)ccc21	none (no result: HBB splice mod, GFP derepression, Ub-GFP proteasome)
O=C(Nc1ccc2c(c1)OCCO2)c1ccc2nccnc2c1	p53ts 32C kill inconclusive, p53ts 39C kill 4µM
CCCCCn1c(NCc2ccc(OC)cc2)nc2ccccc21	p53ts 32C kill inconclusive, p53ts 39C kill 15.8µM (no result: HBB splice mod, GFP derepression, Ub-GFP proteasome)
Cc1ccc(Cn2c(CO)cnc2SCC(=O)Nc2ccc(C)c(Cl)c2)cc1	p53ts 39C kill 12.6µM (no result: HBB splice mod, GFP derepression, Ub-GFP proteasome)
S=C(S)O[C@@H]1C[C@@H]2C[C@H]1[C@@H]1CCC[C@H]21	p53ts 39C kill inconclusive
COc1ccc(CCNC(=O)Cn2c(=O)n(-c3ccc(C)c(C)c3)c(=O)c3c(C)c(C)sc32)cc1OC	none (no result: HBB splice mod, GFP derepression, Ub-GFP proteasome)
CC1CCN(C(=O)COC(=O)c2n[nH]c3ccccc23)CC1	p53ts 32C kill inconclusive, p53ts 39C kill 10µM
C=CCc1c(C)nc2nc(SCC(=O)Nc3cccc(Cl)c3)nn2c1C	p53ts 39C kill inconclusive (no result: HBB splice mod, GFP derepression, Ub-GFP proteasome)
CCc1cc2c(cc3c(=O)n(CC(=O)NCc4cc(Br)ccc4OC)ncn32)s1	p53ts 39C kill inconclusive (no result: HBB splice mod, GFP derepression, Ub-GFP proteasome)
c1ccc(-c2noc(-c3ccc4c(c3)OCO4)n2)nc1	p53ts 32C kill 0.63µM, p53ts 39C kill 1µM
CCn1c(=O)c2sccc2n2c(CCC(=O)Nc3ccc(C(C)C)cc3)nnc12	none (no result: HBB splice mod, GFP derepression, Ub-GFP proteasome)
c1ccc(-c2noc(-c3ccncc3)n2)nc1	p53ts 32C kill inconclusive, p53ts 39C kill inconclusive

Bioassay records from PubChem BioAssay.
